This is a sample that favours compounds with a hit; in the whole collection about 2.8% have one here.
GLP1R inv ag – qHTS of GLP-1 Receptor Inverse Agonists (Inhibition Mode) | Glucagon-like peptide 1 receptor (Homo sapiens), P43220 | HEK293 GLP-1R CRE-luciferase, luminescence, 24 h; GLP-1R form is constitutively active | Potency, µM (series often up to 38.3 µM), for inactives: at the highest dose activity change, negative = inhibition, actives largely listed as inhibitors | 410,000 tested, 1.6% active | AID 624417, 2012; further: potency means the concentration at half of the fitted maximal effect; on the % scale 0 is the no-effect control and ±100 the full control effect; nearly all actives have a fitted effect of over 55% in size
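Readout was luciferase luminescence, measured 12 min after detection reagent at room temperature. Beforehand, GLP-1R reporter HEK293 cells had sat 12 h, then received compounds for 24 hr at 37 deg C.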
GLP1R ag – qHTS of GLP-1 Receptor Agonists | Potency, µM (highest dose often 45.6 µM), for the others: at the top dose activation, actives largely listed as activators | 380,000 tested, 0.007% active | HEK293 GLP-1R CRE-luciferase, luminescence, 4-6 h; cells express a hypersensitive GLP-1R form; further: potency means the concentration at half of the fitted maximal effect; % of control where 0% means no effect
GLS inh – qHTS for Inhibitors of Glutaminase (GLS) | Glutaminase kidney isoform, mitochondrial (Homo sapiens), O94925 | GLS enzymatic activity, qHTS titration | Potency, µM (doses to about 45.5 µM), for the others: top-dose activity change, negative = inhibition, actives largely listed as inhibitors | 410,000 tested, 0.21% active; further: potency means the concentration at half of the fitted maximal effect; on the % scale 0 is the no-effect control and ±100 the full control effect
Target sequence (O94925 whole entry, looked up, canonical isoform): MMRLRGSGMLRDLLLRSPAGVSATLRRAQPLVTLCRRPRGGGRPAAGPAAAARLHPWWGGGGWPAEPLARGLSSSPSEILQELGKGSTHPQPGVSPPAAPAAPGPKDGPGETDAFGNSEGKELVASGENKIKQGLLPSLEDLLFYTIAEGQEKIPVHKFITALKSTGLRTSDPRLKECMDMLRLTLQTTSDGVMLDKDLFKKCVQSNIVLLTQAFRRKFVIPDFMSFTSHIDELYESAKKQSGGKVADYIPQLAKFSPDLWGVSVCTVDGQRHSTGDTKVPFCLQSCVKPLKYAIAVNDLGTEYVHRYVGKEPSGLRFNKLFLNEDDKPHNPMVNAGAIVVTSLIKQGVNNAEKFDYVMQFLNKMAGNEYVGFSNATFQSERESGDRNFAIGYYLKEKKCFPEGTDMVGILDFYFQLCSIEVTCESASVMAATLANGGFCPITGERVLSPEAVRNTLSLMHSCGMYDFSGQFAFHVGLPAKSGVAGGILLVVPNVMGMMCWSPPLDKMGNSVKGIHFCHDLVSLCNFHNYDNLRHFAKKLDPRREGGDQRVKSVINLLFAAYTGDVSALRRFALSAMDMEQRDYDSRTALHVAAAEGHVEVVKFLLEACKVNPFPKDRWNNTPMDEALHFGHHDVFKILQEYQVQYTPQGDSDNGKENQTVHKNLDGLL
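Human kidney-isoform GLS in 45 mM KH2PO4 pH 8.2, 0.02% Tween-20, with compound, started with 1mM L-Glutamine (added stock). Glutamate oxidase/HRP/Amplex red coupled fluorescence read at start and after 30 min at RT.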
HEK293 tox – qHTS of GLP-1 Receptor Inverse Agonists: Cytotox Screen; Potency, µM (titrated, usually from 38.3 µM), inactives show top-dose activity change, negative = inhibition, usual class: inhibitors; HEK293 cAMP-luciferase reporter cells, luminescence, 24 h; 410,000 tested, 0.13% active; AID 624418, 2012;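 further: loss of luciferase light is scored as toxicity; potency means the concentration at half of the fitted maximal effect; on the % scale 0 is the no-effect control and ±100 the full control effect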
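Quantitative HTS format, 1536 wells, 200 cells/uL seeded. Compounds: 23 nL, 24 h, 37 °C. Detection: luciferase reagent, luminescence at 12 min RT; decreased signal taken as cytotoxic.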
hERG WT inh – qHTS for Inhibitors of KCHN2 3.1: Wildtype qHTS; Voltage-gated inwardly rectifying potassium channel KCNH2 (Homo sapiens), Q12809; U2OS, BacMam KCNH2, thallium flux FluxOr; stronger effect = lower value; activity change, % at 1.84 µM; 340,000 tested, 0.37% active; AID 720551, 2013;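 active means maximum activity change below -70%; inconclusive means maximum activity change between -70% and -50%; inactive means maximum activity change above -50%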; further: on the % scale 0 is the no-effect control and ±100 the full control effect
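U2OS cells transduced with wild-type KCNH2 virus are loaded with FluxOr dye for 45 min, and thallium flux is measured in kinetic reads before and after stimulation buffer. Rate constants are normalized to DMSO controls.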
KCNH2 3.1 inh – qHTS for Inhibitors of KCHN2 3.1: Mutant qHTS; U2OS KCNH2 3.1, thallium flux FluxOr; stronger effect = lower value; Potassium voltage-gated channel subfamily H member 2, brain isoform KCNH2 3.1 (human); activity change, % (tested at about 1.8 µM); 340,000 tested, 0.95% active;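 active means maximum activity change below -70%; inconclusive means maximum activity change from -70% to -50%; inactive means maximum activity change above -50%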;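 further: thallium influx rate constant from kinetic fluorescence after stimulation buffer; on the % scale 0 is the no-effect control and ±100 the full control effect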
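FluxOr-based Tl+ influx in U2OS cells transduced with KCNH2 3.1 virus; rate constants normalized to DMSO controls.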
An asterisk follows results filed as active; ? = inconclusive; nt = no result shown; [ ] = dose if it differs, or a comment. Unless noted, the call rests on the fitted dose curve; in most records, active means well fitted curve in the direction sought with a large enough effect; inconclusive means small, poorly fitted or top-dose-only effect, or another doubt; inactive means no such curve, though single readings can be large; an effect the other way counts as inactive or inconclusive.

SMILES	GLP1R inv ag	GLP1R ag	GLS inh	HEK293 tox	hERG WT inh	KCNH2 3.1 inh
CNC(=S)N/N=C/c1c(C)cccc1Cl	?	6.0%	-21.8%	?	-3.8	-1.5
CCOCC(=O)N1CCN(c2ccc([N+](=O)[O-])cc2)CC1	7.9%	1.1%	5.6%	-14.4%	-95.5*	-73.2*
S=C(Nc1ccc(Br)cc1)NC1CCCCC1	?	-4.9%	2.1%	?	-3.6	-1.4
Cc1ccc(-c2ccc(/C=C3/NC(=O)NC3=O)o2)cc1[N+](=O)[O-]	5.4%	17.6%	4.9%	?	-12.0	11.9
N#CCC(=O)Nc1ccc(C(=O)NNC(=S)NC2CCCCC2)cc1	-23.1%	2.3%	17.8µM*	-27.1%	-12.2	-6.3
Brc1ccc(-c2nnc(-c3ccccc3)c(N3CCSCC3)n2)cc1	8.91µM*	-26.5%	0.8%	2.6%	9.0	-12.0
CCOC(=O)c1ccccc1NC(=O)COC(=O)CCC(=O)c1ccc(C)cc1	15.3%	15.8%	1.0%	-0.9%	7.2	2.9
Cc1cccc(OCC(=O)Nc2ccc(S(=O)(=O)N(Cc3ccccc3)c3ccccc3)cc2)c1	0.9%	nt	-1.9%	7.1%	nt	nt
CCOC(=O)N1CCN(C(=O)c2ccc3c(=O)n(Cc4ccc(Cl)cc4)c(=S)[nH]c3c2)CC1	2µM*	0.9%	-16.0%	-17.0%	-4.7	-15.4
Cn1nc(-c2ccccn2)nc2c(=O)n(C)c(=O)nc1-2	3.16µM*	-8.0%	-4.8%	?	0.2	0.9
CCN(CC)c1nc(C#N)cc(-c2ccc(OC)cc2)n1	?	7.2%	-1.8%	30.2%	5.4	8.6
CC(=O)N1CCCc2cc(S(=O)(=O)CCC(=O)N3CCN(c4cccc(C)c4)C(C)C3)ccc21 (centres undefined)	-7.1%	0.1%	9.9%	-2.0%	-3.7	-92.7*
CCCCC(=O)N(C)c1c(CC)nc2c(OCCOc3ccc(F)cc3)cccn12	?	-3.2%	-1.1%	-8.7%	nt	nt
CCOc1ccc(C(=O)Nc2c(C(=O)N3CCC(N4CCCCC4)CC3)oc3ccccc23)cc1	?	9.7%	6.7%	-20.4%	23.0	-27.9
CCC(=O)NCCn1ccc2ccccc21	4.2%	1.2%	2.5%	1.1%	-139.9*	-4.8
OC(CNC1CCCC1)COc1ccccc1Br (centres undefined)	?	13.4%	2.3%	2.2%	16.2	-15.2
CN(C)/C=C/C(=O)/C=C/c1ccc(Cl)cc1	?	16.5%	4.2%	?	4.5	-22.3
C=CC(COCc1ccccc1)N([C@@H](Cc1ccccc1)C(=O)OC)S(=O)(=O)c1ccccc1Br (some centres undefined)	3.55µM*	-2.2%	-0.3%	19.7%	-29.3	-36.0
Cc1c(C)n(CCc2ccccc2)c2ncnc(NCCCN(C)C)c12	2µM*	0.5%	14.7%	-27.2%	1.6	-0.3
CC(CN1CCCCC1)OC(=O)c1ccc2c(c1)OCCO2 (centres undefined)	8.2%	5.2%	5.5%	0.0%	-5.7	-2.9
CCOC(=O)C1CCCN(C(=O)c2cc(-c3ccncc3)nc3ccccc23)C1 (centres undefined)	-0.9%	5.6%	-1.1%	-6.1%	-4.1	-1.4
Cc1ccc(-c2nc3ccccn3c2NCc2ccc3c(c2)OCO3)cc1	?	1.4%	17.3%	-4.0%	-14.2	-92.2*
CCOC(=O)C1CCN(C(=O)c2ccccc2N(C)S(C)(=O)=O)CC1	3.3%	24.7%	-0.6%	3.3%	-25.6	-90.8*
CCOC(=O)Cc1csc(N/N=C/c2ccccc2)n1	?	17.3%	11.7%	-12.2%	-5.0	8.3
COc1ccc(CCNC(=O)c2cnn(-c3ccc(F)cc3)c2C2CCN(C(=O)OC(C)(C)C)CC2)c(OC)c1	?	nt	-8.4%	5.6%	nt	nt
SMILES	GLP1R inv ag	GLP1R ag	GLS inh	HEK293 tox	hERG WT inh	KCNH2 3.1 inh
Cc1ccc(CNC(=O)CCS(=O)(=O)c2ccc(Br)cc2)cc1	-13.9%	4.9%	11.2µM*	-1.1%	-2.9	nt
C#CCn1c(=NC(=O)CSC(C)=O)sc2cc(F)ccc21	3.55µM*	5.1%	-9.5%	?	-1.6	-2.2
CC1C/C(=N\NC(=S)NC(C)C)CC(C)(C)C1 (centres undefined)	4.47µM*	-6.2%	17.6%	?	2.7	-10.3
COc1ccc(Nc2nc(-c3cccs3)nc3ccccc23)cc1	?	6.7%	13.2%	82.3%	-16.5	-19.8
COc1ccc(C(=O)N(CCc2ccccc2)Cc2ccccc2)c(OC)n1	5.62µM*	15.1%	0.3%	6.7%	-1.4	-2.7
CCN1CCN(c2ccc(NC(=O)c3ccc(Cl)c(S(=O)(=O)N4CCCC4)c3)cc2)CC1	3.55µM*	-3.0%	2.6%	-10.1%	2.9	-2.8
Cc1ccc(-n2c3nc(=O)[nH]c(=O)c-3cc3cc([N+](=O)[O-])ccc32)cc1C	10µM*	7.9%	?	?	-1.7	-3.3
O=C(NCC1CCCO1)c1c[nH]c2ccc(S(=O)(=O)Nc3cccc(C(F)(F)F)c3)cc2c1=O (centres undefined)	12.3%	nt	5.3%	2.1%	nt	nt
COc1ccccc1Cn1c(=S)[nH]c2cc(C(=O)NCCN(C)C)ccc2c1=O	?	0.9%	10µM*	10.7%	-3.0	6.6
C#Cc1ccc(CN2CCN(CCCc3ccccc3)C(CCO)C2)cc1 (centres undefined)	?	6.3%	16.4%	-9.9%	-0.4	-71.9*
Cc1ccn2c(Nc3ccc4c(c3)OCO4)c(-c3ccccn3)nc2c1	3.4%	5.2%	11.2µM*	?	-5.2	-23.8
O=C(Nc1ccc2snnc2c1)Nc1cccc2ccccc12	10µM*	-17.4%	37.9%	?	-5.6	5.8
CCn1c(CN2CCN(c3cccc(Cl)c3)CC2)nc2c1c(=O)[nH]c(=O)n2C	-16.2%	3.7%	1.1%	3.5%	nt	nt
CCSc1ccc2c(c1)N(CCCN1CCN(C)CC1)c1ccccc1S2	8.2%	14.5%	8.4%	0.1%	31.5	-73.4*
O=C(O)c1cccc(-n2sc3ccccc3c2=O)c1	0.2%	-0.4%	8.91µM*	-5.5%	1.6	-9.8

Bioassay records: PubChem, National Center for Advancing Translational Sciences (NCATS)
